Bioassay records: PubChem, National Center for Advancing Translational Sciences (NCATS)
In the library only some 11% were active in any assay of this set; here they are far more common.
ALDH1A1 inh: qHTS Assay for Inhibitors of Aldehyde Dehydrogenase 1 (ALDH1A1). Aldehyde dehydrogenase 1A1 (Homo sapiens), P00352. Purified ALDH1A1, NADH fluorescence, propionaldehyde substrate. Potency, µM (doses to about 75.3 µM), actives largely listed as inhibitors. 220,000 compounds, 7.3% hits
IMPase Li cell: qHTS Assay for Identifying the Cell-Membrane Permeable IMPase Inhibitors: Potentiation with Lithium; 210,000 compounds, 0.35% hits; Potency, µM (titrated, usually from 59.4 µM), most hits filed as inhibitors; CHO-M1 cells, IP1 TR-FRET (IP-One), carbachol + lithium; active = well fitted inhibition curve with a large enough effect; inconclusive = small, poorly fitted or top-dose-only effect; inactive = no such curve, though single readings can be large or run the other way;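 note: IP1 builds up when IMPase is blocked and the TR-FRET signal falls; nearly all actives have a fitted effect of over 50% in size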
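Concentration–response in CHO-M1 cells, lithium-potentiated; 30 min at 37C. IP1 detected by competitive TR-FRET after 10 min lysis at RT. Hill-fitted AC50.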
IMPase inh: qHTS Assay for Identifying the Cell-Membrane Permeable IMPase Inhibitors | CHO-M1 cells, IP1 accumulation, HTRF TR-FRET ratio | AID 901, 2007 | inhibition (IP1 accumulation), % at 46.1 µM | Inositol monophosphatase 1 (Rattus norvegicus), P97697 | 120,000 tested, under 10 active; active = well fitted curve in the direction sought with a large enough effect in the signal ratio, not every such curve was filed as active; inconclusive = small, poorly fitted or top-dose-only effect, or a change in a side signal; inactive = no such curve, though single readings can be large or run the other way; the % refers to the signal ratio;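 note: cells stimulated with carbachol in lithium chloride buffer; higher means more IMPase inhibition seen as more IP1 and lower FRET ratio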
Target sequence (P97697 whole entry, looked up): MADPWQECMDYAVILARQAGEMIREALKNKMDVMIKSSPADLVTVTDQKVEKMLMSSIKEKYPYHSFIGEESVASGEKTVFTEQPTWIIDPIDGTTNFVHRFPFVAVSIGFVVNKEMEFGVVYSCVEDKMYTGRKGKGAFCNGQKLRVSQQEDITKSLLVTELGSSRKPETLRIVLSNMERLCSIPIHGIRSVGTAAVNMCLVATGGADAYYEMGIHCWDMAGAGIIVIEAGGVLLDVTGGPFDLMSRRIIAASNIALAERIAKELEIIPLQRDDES
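Measured: the HTRF emission ratio (665/620 nm) plus the 620 nm donor channel, each fitted to the Hill equation to give AC50. Cells were CHO-M1 given compounds up to 46 uM and a 30 min carbachol stimulation at 37C.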
PNC assembly inh: High Content Assay for Compounds that inhibit the Assembly of the Perinucleolar Compartment. PC3M PTB-GFP, PNC prevalence imaging, 16 h; hits give low values. activity change (PNC), negative = inhibition, % at 10 µM. 140,000 compounds, 3.1% hits;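 active = readout at or below -70, meaning at least 70% loss of cells showing the perinucleolar compartment, a nuclear body marking cancer cells; inconclusive = readout between -30 and a set limit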
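PC3M cells stably expressing PTB-GFP, 750–1000 cells/well, treated 16 h at 37 °C with compound (23 nl of library stock), in duplicate. After paraformaldehyde fixation and Hoechst stain, imaged at 20x; PNC prevalence scored by image analysis.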
HPGD inh: qHTS Assay for Inhibitors of HPGD (15-Hydroxyprostaglandin Dehydrogenase). purified HPGD, NADH fluorescence kinetic, PGE2 substrate. 150,000 compounds, 4.3% hits. Potency, µM, hits mostly inhibitors
Target sequence (P15428 whole entry, looked up): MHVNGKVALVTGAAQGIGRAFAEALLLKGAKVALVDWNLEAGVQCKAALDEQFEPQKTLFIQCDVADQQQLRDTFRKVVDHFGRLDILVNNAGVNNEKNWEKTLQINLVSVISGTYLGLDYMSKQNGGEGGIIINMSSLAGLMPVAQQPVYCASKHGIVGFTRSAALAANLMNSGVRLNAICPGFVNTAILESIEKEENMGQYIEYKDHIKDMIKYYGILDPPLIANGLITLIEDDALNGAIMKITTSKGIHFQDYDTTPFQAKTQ
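NADH formation kinetics: reaction with 30 uM PGE2 and 1 mM NAD+ (final), 20 nM enzyme, Tris-HCl pH 8 with Tween 20, after 15 min compound preincubation at room temperature. Fluorescence change, last versus first of five reads.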
Hits are given with their value; . = inactive; ? = inconclusive; / = no result shown; [ ] = another dose, or the depositor's remark. Unless noted, calls come from the whole dose curve; as a rule, active = well fitted inhibition curve with a large enough effect (not every such curve was filed as active); inconclusive = small, poorly fitted or top-dose-only effect, or another doubt; inactive = no such curve, though single readings can be large or run the other way.

SMILES | ALDH1A1 inh | IMPase Li cell | IMPase inh | PNC assembly inh | HPGD inh
Cc1cc(C)c(S(C)(=O)=O)c(Oc2cccc(C(F)(F)F)c2)n1 | ? | . | / | / | /
O=c1cc(N2CCCCC2)[nH]c(=O)n1C1CCCCC1 | ? | . | / | / | /
CCn1c(COc2ccc3c(c2)OCO3)nnc1SCC(=O)c1ccc(Cl)cc1 | . | . | . | . | .
c1cnc(Oc2ccc(-c3nnco3)cc2)cn1 | . | . | . | . | .
O=C(Nc1nccs1)c1ccc(-c2ccc([N+](=O)[O-])cc2)o1 | 22µM | . | / | / | /
COc1ccc2cc(CN(Cc3ccco3)C(c3nnnn3C3CCCCC3)C(C)C)c(=O)[nH]c2c1 (centres undefined) | 15.8µM | . | . | . | .
CCc1nnc(NC(=O)CSc2n[nH]c(-c3ccccc3O)n2)s1 | ? | . | / | / | /
CCN(CC)S(=O)(=O)c1cc(NS(=O)(=O)c2cc(Cl)ccc2Cl)ccc1C | 16µM | . | / | . | .
CCc1cc2cccc(C)c2nc1SCC(=O)c1ccc(NC(C)=O)cc1 | ? | . | .[1.84 µM] | ? | .
NNC(=O)c1cccc(COc2cccc(Br)c2)c1 | 3.2µM | . | . | . | .
CCN(CCCCOC(=O)c1ccc(OC)c(OC)c1)[C@@H](C)Cc1ccc(OC)cc1 | . | . | . | / | .
CCOC(=O)C1=C(C)NC(=O)NC1c1ccc(-c2ccccc2F)o1 (centres undefined) | 20µM | . | / | ? | .
Cc1cc(C)c2c(N)c(S(=O)(=O)Cc3ccccc3)sc2n1 | . | . | . | . | 22µM
Cc1[nH][nH]c(=O)c1C(c1ccccc1[N+](=O)[O-])C(C#N)C#N (centres undefined) | ? | . | / | / | /
Cc1cc(C(F)F)n2nc(C(=O)Nc3ccc(F)c(Cl)c3)nc2n1 | / | / | . | / | /
Cc1nc(NS(=O)(=O)c2ccccc2)sc1C(C)(C)C | 5µM | . | / | ? | .
COc1cc(N=C2C(=O)N3CCCc4cccc2c43)cc(OC)c1 | 0.63µM | . | / | -104 | .
N#Cc1nc(-c2ccco2)oc1NCc1ccc(F)cc1 | ? | . | . | -82 | ?
CCOC(=O)c1ccc(NC(=O)C2Cc3ccccc3C(=O)O2)cc1 (centres undefined) | / | / | . | / | /
C/C(CCC(=O)OC[C@@H]1O[C@H](C#Cc2ccccc2)C=C[C@@H]1Oc1ccc(C)cc1)=N/OC[C@@H](O)[C@H]1O[C@H]2OC(C)(C)O[C@H]2[C@@H]1O | .[13.5 µM] | / | / | / | /
S=C1NC2=C(CCCC2)C2(CCCCC2)N1 | 0.32µM | . | . | . | .
Cc1ccc(C)c(NC(=O)C(c2ccccc2)N2CCOCC2)c1 (centres undefined) | 16µM | . | / | / | /
COc1ccc(C(=O)NCc2nnc(SCC(=O)N3CCc4ccccc43)n2CCc2ccccc2)cc1 | 0.63µM | . | . | . | .
COc1c(S(=O)(=O)n2nc(C)cc2C)ccc(Cl)c1Cl | 28µM | . | . | . | 22µM
CC(C)CO/N=C1/C[C@@H](O)[C@@H](O)[C@@H]2[C@@H]3C(=O)N(Cc4ccc5c(c4)OCO5)C(=O)[C@H]3CC[C@H]12 | .[13.5 µM] | / | / | / | /
SMILES | ALDH1A1 inh | IMPase Li cell | IMPase inh | PNC assembly inh | HPGD inh
C[C@H]1Cc2c(-c3ccccc3)nc3c(c2CO1)CN(C(=O)c1ccco1)CC3 | .[13.5 µM] | . | / | / | .
O=C(c1cnn(C(=O)c2ccccc2)c1)c1ccccc1O | 2.2µM | . | / | ? | .
CSc1ncccc1C(=O)OCC(=O)c1cccs1 | . | . | / | / | /
CCCC(=O)Nc1cc(C(F)(F)F)ccc1N1CCOCC1 | 3.2µM | . | / | / | /
COc1ccc(OC)c(S(=O)(=O)Nc2c(C)cccc2C)c1 | . | . | / | / | /
Cc1csc(/C(=N\O)c2csc(C)n2)n1 | . | . | . | -100 | .
COc1cccc(C(=O)NC(=S)Nn2cnnc2)c1OC | 7.9µM | . | / | / | /
CCOC(=O)c1sc2nc(NC(=O)C3CC3)sc2c1C | ? | 13µM | . | . | ?
C=CCn1c(-c2csc3ccccc23)n[nH]c1=S | . | . | . | . | .
Cc1ccc(C)c(N2CCN(C(=O)c3csc(C)c3C)CC2)c1 | . | . | / | . | .
Cc1c(N(C(=O)c2ccccn2)C2(C(=O)NC3CCCC3)CCCCC2)c(=O)n(-c2ccccc2)n1C | . | . | / | / | /
O=C(O)CCCSc1nc2ccccc2s1 | .[13.5 µM] | . | / | / | .
CS(=O)(=O)Nc1ccc(N2CCCCC2)c(Cl)c1 | . | . | . | . | 7.1µM
O=C1C2C3C=CC(C4CC34)C2C(=O)N1/N=C/c1ccc(-c2ccc(F)cc2[N+](=O)[O-])o1 (centres undefined) | ? | . | . | ? | 20µM
COc1cc(/C=C2\SC(=O)N(c3ccccc3Cl)C2=O)cc([N+](=O)[O-])c1O | 0.16µM | . | / | / | /
COc1cc(NC(=S)NC2CC2)c(OC)cc1Cl | ? | . | / | ? | .
CC(=O)SC(C)CC(=O)Nc1ccccc1 (centres undefined) | . | . | ? | . | .
CC(=O)OC1c2ccccc2C(=O)N1Cc1ccccc1Cl (centres undefined) | ? | . | . | . | 18µM
CCCCC1(C)OC(=O)C(=Cc2ccc(N(CC)CC)cc2)C(=O)O1 (centres undefined) | 0.4µM | . | . | . | 20µM
COc1ccccc1N(CC(=O)NC1CCCC1)C(=O)c1oc(C(C)(C)C)cc1C | . | . | / | / | /
C[C@@H](Oc1ccc(Oc2cnc3ccc(Cl)cc3n2)cc1)C(=O)O | ? | . | / | / | 18µM
Cc1ccccc1N=C1NC(=O)CS1 | . | . | . | . | .
O=C(O)c1cc(-c2ccc(Cl)s2)nc2ccccc12 | ? | 11µM | / | / | /
CC1=NOC(=O)/C1=C/c1ccc(N(C)C)cc1 | . | / | ? | . | /
COC(=O)C1=C(N)Oc2cc(C)n(Cc3cccnc3)c(=O)c2C1c1ccccc1OC (centres undefined) | ? | . | ? | -86 | .
CCCCC[C@H](O)/C=C\[C@H]1[C@H](C/C=C\CCCC(=O)O)[C@@H](O)C[C@H]1O (tested in a mixture with another compound) | . | . | . | / | ?
COc1cccc([C@@H]2Oc3ccc(Br)cc3C[C@H]2OC(=O)NCCc2ccc(OC)c(OC)c2)c1 | . | . | / | / | .
CN(CCc1ccccn1)c1ccc2c(c1)C(=O)c1ccccc1-2 | .[13.5 µM] | . | / | / | .
O=C(COC(=O)c1ccc(CO)cc1)NCc1cccs1 | . | . | / | . | 32µM
